SW480 rereplic = inducers of DNA re-replication in SW480 colon cancer cells; SW480 DNA re-replication, Hoechst DNA content imaging, 48 h; Potency, µM (doses to about 46.1 µM), without a hit: top-dose re-replication activation, actives largely listed as activators; hit rate 1.8% among 340,000; also: % of control where 0% means no effect; nearly all actives have a fitted effect of over 55% in size
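Quantitative HTS format with DMSO vehicle controls; 48 hr drug incubation at 37 C, then 40 min Hoechst staining and scanning imager measurement at 405 nm excitation.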
MCF10A rereplic = DNA re-replication induction in MCF 10a cells. MCF 10A DNA re-replication, Hoechst nuclear intensity, 48 h. Potency, µM (top dose mostly 46.1 µM), for inactives: at the highest dose activity, positive = re-replication, usual class: activators. hit rate 2.9% among 350,000. AID 624296; also: % of control where 0% means no effect; nearly all actives have a fitted effect of over 50% in size
HT1080-NT tox = kills 2HG-producing HT-1080-NT fibrosarcoma cells | HT-1080-NT fibrosarcoma viability, CellTiter-Glo ATP luminescence, 48 h | Potency, µM (titrated, usually from 46.1 µM), inactives show at the highest dose activity, negative = less viability, usual class: cytotoxic | hit rate 1.6% among 360,000;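 also: NT is the 2HG producing partner of a matched IDH1 knockdown line; 0% = DMSO-treated cells and -100% = media-only wells without cells; nearly all actives have a fitted effect of over 55% in size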
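Compounds were tested in concentration-response format on HT-1080-NT cells for 48 hours at 37 degrees C. Cell viability came from CellTiter-Glo luminescence; curves were classified by r2, response magnitude and activity.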
HT1080 IDH1KD tx = HT-1080 IDH1 knockdown cell toxicity (counter line); HT-1080 IDH1 knockdown viability, ATP luminescence, 48 h; Potency, µM (top dose mostly 46.1 µM), for inactives: top-dose activity, negative = toxicity, usual class: cytotoxic; hit rate 2% among 360,000; AID 686971;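 also: 0% = DMSO wells and -100% = cell-free medium wells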
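IDH1KD HT-1080 cells, 750/well, RPMI + 5% FBS; compound pinned after 2 h settling; 48 h, 37 °C; CellTiter-Glo luminescence; % activity normalised to DMSO and no-cell wells; curves fitted, classed by r2 and efficacy.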
KB-V1 cytotox = kills drug-selected multidrug resistant KB-V1 cells. Potency, µM (highest dose often 46.1 µM), most hits filed as cytotoxic. hit rate 3.4% among 400,000. KB-V1 MDR cells viability, CellTiter-Glo, 72 h; also: % is scaled to controls: 0 for no effect and ±100 for the full control effect; nearly all actives have a fitted effect of over 60% in size
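Compound-treated KB-V1 multidrug-resistant cells, 72 h, 37 degrees C; viability by CellTiter-Glo. Fitted qHTS curves give the values.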
KB-3-1 tox = kills parental KB-3-1 adenocarcinoma cells. hit rate 1.4% among 400,000. KB-3-1 viability, CellTiter-Glo ATP luminescence, 72 h. Potency, µM (doses to about 46.1 µM), actives largely listed as cytotoxic; also: % is scaled to controls: 0 for no effect and ±100 for the full control effect; nearly all actives have a fitted effect of over 60% in size
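Cells are dispensed, compounds pinned in, plates held at 37 °C for 72 h, then CellTiter-Glo is added and luminescence read after 10 minutes. Cell line: parental KB-3-1 in phenol-red-free DMEM, 10% FBS.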
Numbers without * were called inactive; i = inactive; ? = inconclusive; nt = no result shown; [ ] = remark or other dose. The list is not random: actives were taken first. Their share in the collection is about 8%. Calls follow the shape of the dose curve; as a rule, active = well fitted curve in the direction sought with a large enough effect; inconclusive = small, poorly fitted or top-dose-only effect, or another doubt; inactive = no such curve, though single readings can be large; an effect the other way counts as inactive or inconclusive. Potency is read from the fitted curve at half-maximal effect.

SMILES	SW480 rereplic	MCF10A rereplic	HT1080-NT tox	HT1080 IDH1KD tx	KB-V1 cytotox	KB-3-1 tox
COc1ccc(-c2nc3c4ccccc4ccn3c2Cc2cccc(F)c2)cc1OC	nt	nt	23.1µM*	?	i	i
CCc1nnc(NC(=O)CCC(=O)NCc2ccc(OC)cc2)s1	-22.3%	2.1%	0.5%	10.0%	i	i
CCCCSc1nc(N)c(C#N)c(-c2cccs2)c1C#N	4.4%	?	?	?	?	?
COc1ccc(S(=O)(=O)N(C)C[C@H]2Oc3ccc(NS(=O)(=O)c4cccs4)cc3C(=O)N([C@H](C)CO)C[C@@H]2C)cc1	?	3.26µM*	7.1%	4.7%	i	i
Cc1cccc(C)c1NC(=O)C(c1ccccc1)n1c(=O)c(-c2ccccc2)nc2ccccc21 (stereo unspecified)	nt	nt	-16.3%	-16.2%	?	?
O=C(CSc1nnc(NC2CCCCC2)s1)Nc1ccc(N2CCOCC2)cc1	-2.6%	16.5%	0.2%	-25.6%	5.8µM*	i
CCOC(=O)c1c(NC(=O)CSc2nc3ccccc3o2)sc(C)c1C	7.6%	9.0%	5.1%	-5.5%	i	i
CN1CCCC(CC2c3ccccc3Sc3ccccc32)C1 (stereo unspecified)	-11.0%	-29.2%	20.6µM*	18.4µM*	18.4µM*	i
Cc1cccc(-c2cnn(-c3ccccc3)c2N)c1	18.4µM*	3.8%	15.9%	2.3%	i	i
Cc1ccc(NC(=O)c2cccc(S(=O)(=O)N3CCN(c4ccc(F)cc4)CC3)c2)nc1	?	10.7%	?	?	?	16.4µM*
COc1cc2nc(NCCCN3CCN(C)CC3)n3nc(-c4ccccc4)nc3c2cc1OC	?	13µM*	16.4µM*	?	?	?
CCn1c2ccccc2c2cc(/C=N/O)ccc21	4.11µM*	2.0%	-9.8%	-6.4%	11.6µM*	i
COc1ccc(NC(=S)Nc2ccc3nc(C)c(C)nc3c2)cc1	-1.3%	7.2%	11.4%	0.7%	i	i
COc1cccc(/C=N/Nc2ccc([N+](=O)[O-])cn2)c1O	1.16µM*	?	0.651µM*	1.16µM*	i	5.17µM*
O=[N+]([O-])c1ccc(O)c(NC(=S)Nc2ccccc2)c1	-3.4%	-1.8%	-15.3%	?	i	i
CC(C)Cc1cc(C(=O)Nc2sc3c(c2C#N)CCCC3)no1	-1.6%	19.4%	5.0%	7.1%	i	i
COc1ccc(OC)c(/C=C/c2cc3ccccc3cn2)c1	nt	nt	nt	nt	i	5.17µM*
CC(CCc1ccccc1)NC(=O)COc1cc(F)ccc1[N+](=O)[O-] (stereo unspecified)	6.5%	6.1%	-3.9%	-0.4%	i	i
Cc1ccc(C(=O)/C=C/c2cn(CC(O)CN3CCOCC3)c3ccccc23)cc1 (stereo unspecified)	20.6µM*	13µM*	?	?	i	?
COc1ccc2cc(-c3cc(C(=O)OCC(=O)NC4CCS(=O)(=O)C4)c4ccccc4n3)ccc2c1 (stereo unspecified)	?	7.31µM*	?	10.3µM*	i	i
O=C(N/N=C/c1cccs1)c1cc(-c2ccncc2)nc2ccccc12	?	?	-57.8%	-54.3%	1.84µM*	?
CC(C)(C)C1CCN2CCC[C@](c3ccccc3)(C1)[C@@]21CO1 (stereo partly specified)	nt	nt	2.3%	0.9%	?	i
COc1ccccc1C(=O)Nc1ccc(S(=O)(=O)N2CCCC2)cc1	-1.2%	2.3%	-16.3%	7.1%	18.4µM*	i
CN(CCN(C)c1nc(-c2cccs2)nc2ccccc12)C(=O)OC(C)(C)C	nt	nt	-20.9%	-25.3%	nt	nt
COc1ccc(Sc2nnc(Cc3ccccc3)c3ccccc23)cc1	?	9.2µM*	-10.6%	?	?	i
SMILES	SW480 rereplic	MCF10A rereplic	HT1080-NT tox	HT1080 IDH1KD tx	KB-V1 cytotox	KB-3-1 tox
O=C(CCc1nc2ccccc2s1)N1CCN(S(=O)(=O)c2cccs2)CC1	9.9%	5.9%	2.5%	6.3%	i	i
Cc1ccccc1OCC(=O)Nc1ccc2c(c1)n(C)c(=O)n2C	-20.5%[1.84 µM]	5.1%	0.2%	-17.3%	13µM*	i
Cc1ccc(-n2nc(C)c3c(C)c(CCC(=O)NCc4cccc(Cl)c4)c(C)nc32)cc1C	nt	nt	nt	nt	i	i
CCN(CC)C(=O)n1cnc(-c2ccccc2)c1-c1ccccc1	0.3%	24.7%	12.0%	11.0%	20.6µM*	i
COC(=O)c1c(NC(=O)CN2CCC3(O)CCCCC3C2c2ccc(F)cc2)sc(C)c1C (stereo unspecified)	?	?	-3.9%	-8.0%	16.4µM*	i
CCCCOc1ccc(Cc2c(Cl)nc(SC)nc2N2CCOCC2)cc1	3.9%	15.4%	-1.4%	0.7%	20.6µM*	i
C/C(=N\OC(=O)c1cccc(Cl)c1)c1sc(C)nc1C	-0.4%	-10.0%	5.1%	-1.7%	i	i
CC(C)(C)C(=O)CSc1nc2c(c(-c3cccs3)c1C#N)CCC2	?	4.11µM*	-1.2%	-0.1%	i	i
CCOC(=O)c1sc2nc(NC(=O)C(C)(C)C)sc2c1C	9.6%	?	-3.9%	-13.4%	?	i
COc1ccccc1C(=O)n1nc(-c2ccco2)nc1N	-6.5%	-6.0%	12.9%	22.5%	i	i
COc1cc2c(cc1OC)C1=C(C#N)CC/C(=N\S(=O)(=O)c3ccccc3)N1CC2	-6.9%	-3.9%	-0.7%	-3.5%	?	i
COc1ccccc1C(=O)Nc1ccc(N2CCCCC2)cc1	-3.0%	6.1%	-15.6%	-20.9%	20.6µM*	i
Clc1nssc1=Nc1ccc(Br)cc1	?	?	16.4µM*	?	?	i
O=C(COC(=O)c1c2c(nc3ccccc13)CCCC2)Nc1ccc2c(c1)OCO2	1.1%	29.2%	?	?	?	?
CC(O)(c1cccnc1)c1nc(-c2ccc3c(c2)OCO3)cs1 (stereo unspecified)	nt	nt	4.2%	-19.3%	?	i
COc1ccc(/C=C2\SC(=S)N(CCC(=O)NC3C=CS(=O)(=O)C3)C2=O)cc1 (stereo unspecified)	1.0%	?	18.5%	4.4%	i	i
COc1ccc(-n2nc3ccc(N)cc3n2)cc1	nt	nt	-2.1%	-3.7%	i	i

Screens as filed in PubChem.
